In PubChem BioAssay (EPA / NIEHS):
Records with an inconclusive call do not appear. Calls of active or inactive are those of the source. The calls were made as follows: active = hit-call score of the fitted dose curve at least 0.9, where 1 is the maximum; inconclusive = response in the unintended direction; inactive = score below 0.9.

Biological target: human CYP19A1, CYP19A1 (gene 1588) (UniProt P11511)
Experiment: NVS_ADME_hCYP19A1: NovaScreen (NVS) CYP450-related Enzyme Activity (ADME) Assay for human CYP19A1 (AID 2283098);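 as to AC50: potency for inhibitors seen as loss of fluorescent enzyme signal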
Experimental: NVS_ADME_hCYP19A1 is a biochemical, single-readout assay that uses extracted gene-proteins in a cell-free assay. Measurements were taken 0.5 hour after chemical dosing in a 384-well plate.NVS_ADME_hCYP19A1 is one of one assay component(s) measured or calculated from the NVS_ADME_hCYP19A1 assay. It is designed to make measurements of enzyme activity, a form of enzyme reporter, as detected with fluorescence intensity signals by Fluorescence technology.Data from the assay component NVS_ADME_hCYP19A1 was analyzed into 1 assay endpoint. This assay endpoint, NVS_ADME_hCYP19A1, was analyzed in the positive analysis fitting direction relative to Acetonitrile as the negative control and baseline of activity. Using a type of enzyme reporter, loss-of-signal activity can be used to understand changes in the enzymatic activity as they relate to the gene CYP19A1. Furthermore, this assay endpoint can be referred to as a primary readout, because this assay has produced multiple assay endpoints where this one serves a enzymatic activity function. To generalize the intended target to other relatable targets, this assay endpoint is annotated to the cyp intended target family, where the subfamily is steroidogenesis-related.
Binding assays used specific radioligands (tritiated, iodinated) with non-radioactive competitive displacement ligands in agonist or antagonist protocols (as indicated) and various reference compounds and inhibitors to titrate specific binding to receptors and transporters. Most enzyme assays (CYPs, kinases, phosphatases, proteases, HDACs) used recombinant protein and specific substrates (fluorescence mostly, some colorimetric and radioactive) and inhibitors, followed by a biochemical separation of substrate and product. All assays for the biochemical HTS were initially run in duplicate at a single concentration (10 uM for CYP450 assays and 25 uM for all others). […] Each assay was run with positive and negative controls, and concurrent controls on every plate. The follow-up (secondary) screen tested active chemical-pairs in concentration series, as well as a few additional assays not tested in the primary screen, some selected negative inactives, and several cases re-run in the concentration series for confirmatory purposes.

Sequence of human CYP19A1, CYP19A1 (gene 1588) (P11511 whole entry, looked up): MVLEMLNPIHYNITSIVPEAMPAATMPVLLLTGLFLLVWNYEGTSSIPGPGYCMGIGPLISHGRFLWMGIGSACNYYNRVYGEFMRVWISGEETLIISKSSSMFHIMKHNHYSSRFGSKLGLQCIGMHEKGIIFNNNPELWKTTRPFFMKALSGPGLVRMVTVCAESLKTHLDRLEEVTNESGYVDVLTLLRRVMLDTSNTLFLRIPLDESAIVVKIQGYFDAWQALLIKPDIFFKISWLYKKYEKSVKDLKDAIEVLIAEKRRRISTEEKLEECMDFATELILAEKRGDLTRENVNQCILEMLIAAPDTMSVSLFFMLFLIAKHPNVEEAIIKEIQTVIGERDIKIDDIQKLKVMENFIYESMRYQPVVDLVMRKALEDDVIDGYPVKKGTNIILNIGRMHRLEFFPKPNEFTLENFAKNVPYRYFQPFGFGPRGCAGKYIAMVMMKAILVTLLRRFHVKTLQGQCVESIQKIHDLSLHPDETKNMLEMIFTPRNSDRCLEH

Structure (SMILES) | outcome | AC50
O=C1C2CC=CCC2C(=O)N1SC(Cl)(Cl)Cl (configuration not stated) | inactive | –
OC(c1ccc(Cl)cc1)(c1ccc(Cl)cc1)C(Cl)(Cl)Cl | inactive | –
CNC(=O)Oc1cccc2ccccc12 | inactive | –
CC1(C)C(C=C(Cl)Cl)C1C(=O)OC(C#N)c1cccc(Oc2ccccc2)c1 (configuration not stated) | inactive | –
COP(=S)(OC)Oc1ccc([N+](=O)[O-])c(C)c1 | inactive | –
CC(C)Oc1cccc(NC(=O)c2ccccc2C(F)(F)F)c1 | inactive | –
COCC(=O)N(c1c(C)cccc1C)C(C)C(=O)OC (configuration not stated) | inactive | –
CN=C=S | inactive | –
CC(C)=CC1C(C(=O)OCc2coc(Cc3ccccc3)c2)C1(C)C (configuration not stated) | – | 444 nM (active)
Cc1c(COC(=O)[C@@H]2[C@H](/C=C(\Cl)C(F)(F)F)C2(C)C)cccc1-c1ccccc1 | inactive | –
CC(C)NC(=O)N1CC(=O)N(c2cc(Cl)cc(Cl)c2)C1=O | inactive | –
N#CN=C1SCCN1Cc1ccc(Cl)nc1 | – | 933 nM (active)
CCN(CC)c1nc(C)cc(OP(=S)(OC)OC)n1 | inactive | –
CCN(CC)C(=O)C(C)Oc1cccc2ccccc12 (configuration not stated) | inactive | –
CCCCC(C#N)(Cn1cncn1)c1ccc(Cl)cc1 (configuration not stated) | – | 789 nM (active)
CCOC(=O)C(C)OC(=O)c1cc(Oc2ccc(C(F)(F)F)cc2Cl)ccc1[N+](=O)[O-] (configuration not stated) | inactive | –
CC(C)(C)C(=O)C(Oc1ccc(Cl)cc1)n1cncn1 (configuration not stated) | – | 2380 nM (active)
